The record followed here is PubChem BioAssay (NCATS).

Molecules are shown by their SMILES. Results filed as inconclusive are left out. Calls of active or inactive are those of the source. Calls follow the shape of the dose curve; as a rule, active = well fitted cell-killing curve with a large enough effect; inconclusive = small, poorly fitted or top-dose-only effect; inactive = flat fitted curve, though single readings scatter.
Potency is read from the fitted curve at half-maximal effect.

This assay in a line: Cell Viability - LYMP2-002 (AID 977).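 Also: compound exposure lasted 24 h at 37 °C.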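 As to activity change, negative = cytotoxic: plate controls were DMSO only for no effect and 92 µM tetraoctylammonium bromide for full effect.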 To be noted: LYMP2-002 lymphoblastoid cell viability, qHTS; series mostly up to 92.2 µM; activity change, negative = cytotoxic: at the top concentration. In a few lines:
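Human lymphoblastoid LYMP2-002 cells, 2500 per well, exposed to compounds for 24 h at 37 C in complete medium; viability read as intracellular ATP by CellTiter-Glo luminescence, AC50 from Hill fits.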
For `CC(C)(C)CC(C)(C)c1ccc(OCCOCC[N+](C)(C)Cc2ccccc2)cc1`, the Potency was 25.1 µM (active). As to `COC1=CC(=O)C[C@@H](C)[C@]12Oc1c(Cl)c(OC)cc(OC)c1C2=O`, the “activity change, negative = cytotoxic” value is -4.54% (inactive). Turning to `C=CCc1ccc(O)c(OC)c1`, the “activity change, negative = cytotoxic” value is 1.52% (inactive).

Turning to `CC(=O)Oc1ccc(C(c2ccc(OC(C)=O)cc2)c2ccccn2)cc1`, the “activity change, negative = cytotoxic” value is -1.22% (inactive).

For the compound `O=C(O)CCCCC(=O)O`, the “activity change, negative = cytotoxic” value is -22.4% (inactive).

As for `CCCCCCc1ccc(O)cc1O`, the “activity change, negative = cytotoxic” value was -1.97% (inactive). Same read-out and setting: as for `Nc1ccc(C(=O)O)cc1`, the figure is -0.954% (inactive); as for `CC(O)C(=O)O` (stereo not drawn), -9.84% (inactive); as for `O=c1ccc2ccccc2o1`, 2.39% (inactive). Regarding `O=C1OC(c2ccc(O)cc2)(c2ccc(O)cc2)c2ccccc21`, the “activity change, negative = cytotoxic” value was -0.215% (inactive). On the same count and under the same terms, as for `CC/C(=C(/CC)c1ccc(O)cc1)c1ccc(O)cc1`, the figure is -16.3% (inactive). `COc1cccc2c1C(=O)c1c(O)c3c(c(O)c1C2=O)C[C@@](O)(C(=O)CO)C[C@@H]3O[C@H]1C[C@H](N)[C@H](O)[C@H](C)O1`: the Potency was 0.251 µM (active). Regarding `CN(C)/N=N/c1nc[nH]c1C(N)=O`, the “activity change, negative = cytotoxic” value is 0.485% (inactive).
